Results as given in PubChem BioAssay AID504648 (National Center for Advancing Translational Sciences (NCATS), 2011).
Out of some 390,000 compounds screened, about 610 (0.16%) were called active. Where a call stands in place of a potency, no number is given. Roughly 4% stayed inconclusive and do not appear here. Calls come from the whole dose curve; as a rule, active = well fitted inhibition curve with a large enough effect; inconclusive = small, poorly fitted or top-dose-only effect, or effect the other way, or another doubt; inactive = no such curve, though single readings can be large or run the other way. This excerpt belongs to a sample that is enriched for actives.

experiment: Nrf2 qHTS screen for inhibitors: counterscreen for cytotoxicity; settings: A549 ARE-Fluc cells, CellTiter-Fluor viability, 18-24 h; series mostly up to 46 µM
Outline: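 A549 ARE-Fluc cells in 5% FBS OPTI-MEM, 5000 cells/well, rested 2 h then exposed to compounds in concentration-response for 18-24 h at 37 °C. Viability by CellTiter-Fluor fluorescence (Ex 405/Em 525) after 30 min; luciferase luminescence (BugLite, 15 min, RT) read afterwards.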
Potency is the fitted concentration of half-maximal effect.

Compound | Potency | activity change, negative = cytotoxicity
O=C1C(F)N([S+](=O)([O-])c2ccc3c(c2)OCCO3)CCN1[S+](=O)([O-])c1c(F)cccc1F (stereo unspecified) | inactive | –
COc1cc(/C=N/NC(=O)Nc2ccccc2)ccc1OCCOc1ccccc1C | 5.8 µM (active) | –
CCN1/C(=C/C(=S)Nc2ccccc2)Sc2ccccc21 | 16.4 µM (active) | –
COc1ccc(-c2nnc(SCC(=O)Nc3ccccc3C)o2)cc1OC | inactive | –
C/C(Cc1ccccc1)=N\NC(=O)CNC(=O)c1ccccc1Cl | inactive | –
CCN(CC)C(=O)CSc1nc2ccsc2c(=O)n1Cc1ccccc1Cl | inactive | –
COc1ccc(C2Nc3cccc(OC)c3C(=O)N2Cc2ccccc2)cc1COc1ccc(NC(C)=O)cc1 (stereo unspecified) | inactive | –
CCCN1CCC(=O)N(C(CSc2ccc(OC)cc2)Cc2ccccc2)CC1 (stereo unspecified) | inactive | –
COc1ccc(-c2ccc3ncnc(NCc4cccs4)c3c2)cc1OC | inactive | –
CCOc1ccc(CNCc2c(C(=O)O)c(C)n(Cc3cccc(OC)c3)c2C)cc1OC | inactive | –
CC(C)c1ccc(NC(=O)Cn2c3ncccc3c(=O)n2-c2ccccc2)cc1 | inactive | –
O=S1(=O)N=C(Oc2cccc(Br)c2)c2ccccc21 | inactive | –
Cc1c(C=O)n(C)n(-c2ccccc2)c1=O | inactive | –
Cc1ccc(C(=O)Nc2nc(-c3ccccc3)ns2)cc1 | inactive | –
Cc1ccc(OCCSc2nc(-c3cccs3)nc3cc(=O)[nH]n23)cc1Cl | inactive | –
Cc1ccc(NC(=S)N2CCN(c3ncccn3)CC2)cc1C | inactive | –
OCCNc1ncnc2oc(-c3ccco3)c(-c3ccco3)c12 | inactive | –
Cc1cc2nc(NC(=O)c3ccc(S(=O)(=O)N4CCOCC4)cc3)sc2cc1C | inactive | –
COc1cc(OC)c2c(c1C(CCN1CCCCC1)c1ccc(N(C)C)cc1)OC(=O)CC2c1ccc(N(C)C)cc1 (stereo unspecified) | inactive | –
CCOc1ccccc1NC(=O)CN1CCCN(Cc2cccc(Cl)c2)S1(=O)=O | inactive | –
Cc1nc(N2CCOCC2)c2c(C(=O)NCc3cccc(Cl)c3)c(C)oc2n1 | inactive | –
CC(=O)OCC(NC(=O)C(Cc1ccccc1)NC(=O)OC(C)(C)C)C1OC(n2ccc(=O)[nH]c2=O)C(OC(C)=O)C1OC(C)=O (stereo unspecified) | inactive | –

Compound | Potency | activity change, negative = cytotoxicity
COc1cccc(C2c3c(ncn(-c4cccc(Br)c4)c3=N)Oc3ccc4ccccc4c32)c1 (stereo unspecified) | inactive | –
O=C(NCC1CC1)C1(C(F)(F)F)C/C(=C\CCO)CCCO1 (stereo unspecified) | inactive | –
COc1ccc(NC(=O)CSc2nc3ccccc3n2CC(=O)N2CCCCC2C)cc1 (stereo unspecified) | inactive | –
CCN1/C(=C\c2ccc3ccccc3[n+]2CC)Sc2cc(C)ccc21 | 23.1 µM (active) | –
O=C(Nc1nnc(S(=O)(=O)N2CCCc3ccccc32)s1)c1cccc(F)c1 | inactive | –
Cc1ccc(C(=O)NC2CCN(C#N)CC2)cc1 | inactive | –
CCOC(=O)C1CCN(c2ncnc3c2c(-c2ccccc2)cn3-c2cccc(C)c2)CC1 | inactive | –
Cc1cc(C)n2ncc(C(=O)Nc3cccc(C#N)c3)c2n1 | – | -5.38% [at 9.26 µM] (inactive)
CCOc1cc(-c2nnc(SCC(=O)NC3CCCC3)nc2-c2ccc(OC)c(OCC)c2)ccc1OC | inactive | –
O=C(CNC(=O)c1ccccc1)OC(C(=O)Nc1cc([N+](=O)[O-])ccc1F)c1ccccc1 (stereo unspecified) | inactive | –
COc1ccc(Cn2c(C(=O)O)c(CNCc3cccc(OC)c3)c3ccc(C)cc32)cc1 | 8.2 µM (active) | –
O=S(=O)(c1ccc2c(c1)OCCO2)N1CCN(S(=O)(=O)c2cc(F)ccc2F)CC1 | inactive | –
COc1ccc(-c2nc(=N)sn2-c2ccccc2)cc1 | inactive | –
CCCN(CCC)C(=O)C1CCCN(c2ncnc3c2nc2n3CCCCC2)C1 (stereo unspecified) | inactive | –
COC(=O)c1ccccc1NC(=O)c1ccc(C#N)cc1 | inactive | –
COc1ccc(C2Nc3ccccc3C(=O)N2Cc2ccco2)cc1COc1cccc(NC(C)=O)c1 (stereo unspecified) | inactive | –
Oc1ccc(Cl)cc1C1C=C(c2ccc3c(c2)OCO3)NC(c2ccc(F)c(Br)c2)N1 (stereo unspecified) | inactive | –
Cc1ccc(CNS(=O)(=O)c2ccc(C(=O)N(C)C)s2)cc1 | inactive | –
COc1ccc(CN2CCC(=O)c3ccccc3S2(=O)=O)cc1 | inactive | –
COc1ccc(C2Nc3ccccc3C(=O)N2Cc2ccc(Cl)cc2)cc1COc1ccc(NC(C)=O)cc1 (stereo unspecified) | inactive | –
Cc1ccc(-c2nc(SCc3ccc(Br)cc3)n3[nH]c(=O)cc3n2)cc1 | inactive | –
CC(=O)c1ccc(NC(=O)CSc2c(C(C)C)cnc3c2c(=O)n(C)c(=O)n3C)cc1 | inactive | –

Compound | Potency | activity change, negative = cytotoxicity
Cc1ccc(F)c(NC(=O)CCOc2ccccc2C)c1 | inactive | –
CCc1cccc(NC(=O)c2cnc(N3CCOCC3)c3ccccc23)c1 | inactive | –
C=CCCN(C(Cc1ccccc1)C(=O)OC)S(=O)(=O)c1cc(Br)ccc1Br (stereo unspecified) | inactive | –
Cc1ccc(Cn2ncc3c4sc(C)cc4n(C)c3c2=O)c(C)c1 | inactive | –
Cc1ccc(/C=C2/SC(=S)N(CCC(=O)NCCCN3CCOCC3)C2=O)cc1 | 14.6 µM (active) | –
COc1cccc2c1C(=O)c1c(O)c3c(c(O)c1C2=O)CC(O)(C(C)=NNC(=O)c1ccc(Cl)c(Cl)c1)CC3OC1CC(N)C(O)C(C)O1 (stereo unspecified) | 11.6 µM (active) | –
O=C(CCC1N=C2c3ccccc3N=C(SCc3ccccc3F)N2C1=O)NCCc1ccccc1 (stereo unspecified) | inactive | –
Cc1ccc(S(=O)(=O)NC(C(=O)N2CCOCCOCCOCCOCC2)c2ccccc2)cc1 (stereo unspecified) | inactive | –
N#Cc1ccc(OC2=NS(=O)(=O)c3ccccc32)cc1 | inactive | –
CSc1ncc(Cl)c(C(=O)Nc2ccc(S(=O)(=O)N3CCCC(C)C3)cc2)n1 (stereo unspecified) | inactive | –
COC(=O)c1ccccc1S(=O)(=O)Nc1ccc(OC)cc1 | inactive | –
COc1ccc(C2Nc3ccc(NC(=O)COC(C)=O)cc3C(=O)N2Cc2ccccc2)cc1COc1ccc(NC(C)=O)cc1 (stereo unspecified) | inactive | –
O=C(NCc1ccccn1)[C@]1(C(F)(F)F)C[C@H](CCc2ccccc2)CCCO1 | inactive | –
COc1cc(NC(=O)c2[nH]cnc2C(N)=O)cc(C(=O)Nc2cccc(C(F)(F)F)c2)c1 | 20.6 µM (active) | –
CC(C)c1ccc(/C=C/C(=O)NCCCN2CCOCC2)cc1 | inactive | –
CC(=O)Nc1ccc(S(=O)(=O)N2N=NC3C2C2CC4C3(CN(C(=O)OC(C)(C)C)S4(=O)=O)O2)cc1 (stereo unspecified) | inactive | –
Cc1cc(Nc2cccc(C(F)(F)F)c2)nc2ccc(NC(=O)c3ccc(=O)[nH]c3)cc12 | inactive | –
CCOc1ccc(NC(=O)CSc2nnc3c(n2)[nH]c2ccc(S(=O)(=O)N4CCOCC4)cc23)cc1 | inactive | –
Cc1ccc(S(=O)(=O)Nc2ccccc2CNc2c(C)n(C)n(-c3ccccc3)c2=O)cc1 | inactive | –
COc1ccc2c(Sc3ccc(C)cc3)c(C(=O)NC(C)c3ccccc3)[nH]c2c1 (stereo unspecified) | inactive | –
NS(=O)(=O)c1ccc2nc(NC(=O)COc3ccccc3)sc2c1 | inactive | –
CC(Nc1ncnc2ccc(-c3ccc4c(c3)OCO4)cc12)c1ccco1 (stereo unspecified) | inactive | –

Compound | Potency | activity change, negative = cytotoxicity
CCOC(=O)CC1C(=O)NCCN1c1nc2c(C)cccn2c(=O)c1/C=C1\SC(=S)N(C(C)CC)C1=O (stereo unspecified) | 20.6 µM (active) | –
Cc1cc(C)n2ncc(C(=O)N3CCCC3)c2n1 | inactive | –
CCOC(=O)CNC(=O)c1cc2c(=O)n3cccc(C)c3nc2s1 | inactive | –
CCOc1cc(C2C(C(=O)Nc3ccc(OC)cc3)=C(C)Nc3nc(SC)nn32)ccc1O (stereo unspecified) | inactive | –
N#CN1CCC(NC(=O)c2ccc(F)cc2)CC1 | inactive | –
Cc1ccc(-c2nc(CS(=O)(=O)CC(=O)NCc3ccccc3Cl)c(C)o2)cc1 | inactive | –
CNC(=O)[C@]1(C(F)(F)F)C[C@H](CCc2ccccc2)CCCO1 | inactive | –
NS(=O)(=O)c1ccc(-c2ccc(/C=C3\SC(=O)NC3=O)o2)cc1 | 11.6 µM (active) | –
CCN(CC)/[N+]([O-])=N/Oc1cc(O/[N+]([O-])=N/N2CCCC2CO)c([N+](=O)[O-])cc1[N+](=O)[O-] (stereo unspecified) | inactive | –
Cc1cc2c(s1)c1cnn(Cc3c(F)cccc3Cl)c(=O)c1n2C | inactive | –
COc1cc(F)c(S(=O)(=O)N2CCCN(S(=O)(=O)c3ccc(N)cc3)CC2)c(F)c1 | inactive | –
O=C1CSC2(C(=O)N(Cc3ccccc3)c3ccccc32)N1c1cccc(F)c1 (stereo unspecified) | inactive | –
O=S(=O)(Nc1cccc2cccnc12)c1cccc2cccnc12 | inactive | –
Cc1ccc(NC(=O)c2cc(S(=O)(=O)NCCC3=CCCCC3)ccc2F)cc1C | inactive | –
COc1cc(Cl)c(C)cc1NC(=O)CCc1nc2cccnc2n1Cc1cccs1 | inactive | –
Oc1ccc(Br)cc1C1C=C(c2ccc3c(c2)OCO3)NC(c2ccc(Cl)cc2)N1 (stereo unspecified) | inactive | –
Cc1cc(Nc2cc(N3CCN(C)CC3)nc(Sc3ccc(NC(=O)C4CC4)cc3)n2)n[nH]1 | inactive | –
C/C(=N\NC(=O)Cc1ccc(Cl)cc1)c1ccccn1 | 2.31 µM (active) | –
Cc1cc(C)cc(NC(=O)CCS(=O)(=O)c2cc3c4c(c2)CCN4C(=O)CC3)c1 | inactive | –
Cc1noc(C)c1-c1ccc2ncnc(NCc3ccc4[nH]ccc4c3)c2c1 | inactive | –
